The list is not random: actives were taken first. Their share in the collection is about 3.8%.
ERK AVP block: vasopressin-driven ERK pathway inhibition. HEK293-V1b, vasopressin-stimulated pERK AlphaScreen. Potency, µM (doses to about 57.5 µM), inactives show top-dose activity, negative = inhibition, hits mostly inhibitors. hit rate 0.99% among 72,000. AID 995; also: potency is read from the fitted curve at half-maximal effect; % is scaled to controls: 0 for no effect and ±100 for the full control effect; nearly all actives have a fitted effect of over 55% in size
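Overnight-seeded V1b-HEK293 cells in 1% FBS got compound, then vasopressin (25 nM final, 5 min, 37C), then lysis buffer. AlphaScreen detection of phospho-ERK; activity normalized to basal and full-stimulation controls.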
HBB splice mod: hemoglobin beta splicing modulation | HBB splicing reporter cell assay, activation; EGFP reporter with mutant IVS2-654 intron; response scale: normalised to 500 nM splice-correcting PNA | Potency, µM (highest dose often 46.1 µM), for the others: at the highest dose activation, most hits filed as activators | hit rate 0.06% among 65,000 | AID 925; also: potency is read from the fitted curve at half-maximal effect; 0% is about no effect
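Compounds were applied for 2 days to HeLa EGFP-654 cells, 500/well in Optimem with 2% FCS. The reporter's EGFP is disrupted by mis-splicing of beta-globin intron IVS2-654. Readout: summed well GFP fluorescence from 488 nm laser scanning; reference was 500 nM antisense […] 654 PNA.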
TSHR agonist: agonists of human thyroid stimulating hormone receptor. P16473. HEK293-CNG-TSHR cells (CNG channel as cAMP sensor), membrane potential dye, cAMP. Potency, µM (series often up to 57.1 µM), inactives show at the highest dose activation, actives largely listed as activators. hit rate 0.48% among 73,000. AID 926; active = well fitted activation curve with a large enough effect in the main read-out, with a control signal flat, not every such curve was filed as active; inconclusive = small, poorly fitted or top-dose-only effect, or a change in a side signal; inactive = no such curve, though single readings can be large or run the other way; % of control where 0% means no effect;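 also: the control signal comes from parental cells without the receptor; potency is read from the fitted curve at half-maximal effect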
Target sequence (P16473 whole entry, looked up): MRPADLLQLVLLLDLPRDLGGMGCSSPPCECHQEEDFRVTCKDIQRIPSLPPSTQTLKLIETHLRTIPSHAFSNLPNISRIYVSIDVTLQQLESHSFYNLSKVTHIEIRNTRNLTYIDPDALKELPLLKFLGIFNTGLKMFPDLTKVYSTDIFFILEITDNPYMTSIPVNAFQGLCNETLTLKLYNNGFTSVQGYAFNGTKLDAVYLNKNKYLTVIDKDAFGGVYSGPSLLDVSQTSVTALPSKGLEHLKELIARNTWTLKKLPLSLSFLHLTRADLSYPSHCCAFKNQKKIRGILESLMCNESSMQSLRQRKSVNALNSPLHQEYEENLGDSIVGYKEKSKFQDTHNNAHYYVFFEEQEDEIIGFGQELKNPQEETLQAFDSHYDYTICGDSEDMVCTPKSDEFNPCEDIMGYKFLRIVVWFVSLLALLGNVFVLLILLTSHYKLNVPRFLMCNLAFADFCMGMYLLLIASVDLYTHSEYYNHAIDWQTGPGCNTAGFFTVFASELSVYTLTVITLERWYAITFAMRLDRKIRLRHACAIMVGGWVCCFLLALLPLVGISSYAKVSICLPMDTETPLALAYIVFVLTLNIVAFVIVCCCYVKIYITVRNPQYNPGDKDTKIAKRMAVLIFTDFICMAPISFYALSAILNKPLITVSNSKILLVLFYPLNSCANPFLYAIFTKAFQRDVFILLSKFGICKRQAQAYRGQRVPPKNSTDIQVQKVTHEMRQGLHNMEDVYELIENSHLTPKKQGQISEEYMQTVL
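cAMP rise detected as CNG-channel membrane depolarization by fluorescent dye (emission 590 nm), 30 min after compound, following 60 min dye loading containing 100 uM RO 20-1724 at room temperature. Cells: TSHR/CNG HEK 293, with parental CNG HEK 293 as control.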
GFP derepression: epigenetic modulators derepressing GFP locus in mouse cells; AID 597; mouse C127i GFP locus derepression, cytometry, 30 h; Potency, µM (titrated, usually from 46.1 µM), inactives show at the top dose GFP derepression (activation); hit rate 0.09% among 68,000; also: % of control where 0% means no effect
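Read-out is the number of GFP-positive cells, scored as fluorescent objects 20 to 120 um wide, reflecting derepression of a silenced CMV-GFP reporter in murine C127i cells after 30 h compound exposure at 37 C.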
Ub-GFP proteasome: proteasome inhibitors stabilizing ubiquitin-GFP reporter | 67,000 tested, under 10 active | Ubiquitin-GFP reporter cells, proteasome inhibition, GFP fluorescence; response scale: untreated = 0%, 10 µM MG-132 = 100% | Potency, µM (top dose mostly 45.9 µM), inactives show top-dose activation (GFP accumulation), most hits filed as activators; active = well fitted activation curve with a large enough effect, not every such curve was filed as active; inconclusive = small, poorly fitted or top-dose-only effect, or another doubt; inactive = no such curve, though single readings can be large or run the other way; also: potency is read from the fitted curve at half-maximal effect
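U2OS cells stably expressing ubiquitin(G76V)-GFP, seeded overnight in 0.5% FBS medium, were exposed to compounds (qHTS, 46 uM to 2.9 nM) for 4 hr at 37 °C. GFP-positive cells were counted by laser cytometry (488 ex/515 em), normalized between basal and 10 uM MG-132.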
HEK293 cAMP ctrl: parental HEK293 cAMP activation (counter-screen). parental HEK293 CNG cAMP sensor, membrane potential fluorescence. hit rate 2.5% among 73,000. Potency, µM (top dose mostly 57.1 µM), without a hit: at the highest dose activation, hits mostly activators; also: potency is read from the fitted curve at half-maximal effect; % of control where 0% means no effect; nearly all actives have a fitted effect of over 55% in size
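Parental HEK 293 cells stably expressing a cAMP-gated CNG channel were loaded with membrane potential dye containing 100 uM RO 20-1724 for 60 min. Compound added for 30 min; depolarization read as fluorescence intensity at 590 nm.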
An asterisk follows results filed as active; ? = inconclusive; . = no result shown; [ ] = remark or other dose. Unless noted, calls follow the shape of the dose curve; as a rule, active = well fitted curve in the direction sought with a large enough effect; inconclusive = small, poorly fitted or top-dose-only effect, or another doubt; inactive = no such curve, though single readings can be large; an effect the other way counts as inactive or inconclusive.

SMILES | ERK AVP block | HBB splice mod | TSHR agonist | GFP derepression | Ub-GFP proteasome | HEK293 cAMP ctrl
O=C1COc2ccc(C(=O)COC(=O)C3CCN(S(=O)(=O)c4cccs4)CC3)cc2N1 | -19% | -2% | 9% | -3% | 4% | -3%
CCNC(=O)C1CC(=O)N(Cc2ccc(F)cc2)C(=Nc2ccc(OC)cc2)S1 (stereo not given) | -6% | 0% | 17% | 1% | 3% | 1%
Nc1nc(Nc2ccccc2)nc2ccccc12 | 13µM* | 0%[57.5 µM] | ? | -2% | 2% | -94%
Clc1ccc(OCc2nn3c(C4CCCCC4)nnc3s2)c(Cl)c1 | ? | 2%[0.369 µM] | ? | 2% | -2% | 32µM*
O=C(NCCCN1CCOCC1)c1ccc(Cc2nc3ccccc3[nH]2)cc1 | . | . | -4% | . | . | -9%
COc1cc(O)c2c(=O)cc(-c3ccc(OC)c(-c4c(O)cc(O)c5c(=O)cc(-c6ccc(O)cc6)oc45)c3)oc2c1 | -4% | . | . | . | . | .
O=C1OC(c2ccc(O)c(-c3ccccc3)c2)(c2ccc(O)c(-c3ccccc3)c2)c2c(Cl)c(Cl)c(Cl)c(Cl)c21 | -3%[11.5 µM] | 1%[9.22 µM] | 3%[11.4 µM] | 0%[9.22 µM] | 5%[9.17 µM] | 7%[11.4 µM]
CCCCOc1ccccc1NC(=O)Cn1c(-c2nonc2N)nc2ccccc21 | 15% | 0% | ? | 0% | 0% | 6.3µM*
COc1cccc(OC)c1OCCNC[C@@H]1COc2ccccc2O1 | ? | 0% | ? | 0% | 1% | 32µM*
COc1ccc2c(c1)N(CC[C@H]1CCCCN1C)c1ccccc1S2 | 4%[11.5 µM] | 0%[9.22 µM] | -4%[11.4 µM] | 8%[9.22 µM] | -7%[9.17 µM] | -9%[11.4 µM]
CCOC(=O)c1c(C)c2c(n1C)CCC/C2=N\O | 3.2µM* | . | . | -3% | 0% | 0%
CCC(=O)c1ccc(N2CCN(C(=O)COc3ccc(F)cc3)CC2)c(F)c1 | 3.2µM* | -1%[0.0738 µM] | ? | -2% | -5%[9.17 µM] | ?
c1csc(CNc2ccnc(-c3ccoc3)n2)c1 | -27% | -1% | 3% | -3%[9.22 µM] | 2% | 18%
COC(=O)c1[nH]c2ccc(C)cc2c1NC(=O)CN1CCN(c2ccccc2)CC1 | 13µM* | 2%[1.84 µM] | 8% | -2% | 11% | -6%
CCn1c(SCC(=O)N2CCc3ccccc3C2)nc2c1c(=O)n(C)c(=O)n2C | ? | 0%[57.5 µM] | 0% | 0% | 1% | 8%
C[C@@H]1/C=C\CC(=O)OC[C@H](C)C(=O)N[C@@H](C)C(=O)OC1 | 7%[11.5 µM] | 4%[9.22 µM] | -2%[11.4 µM] | . | . | 2%[11.4 µM]
CCOCCCNC(=O)c1ccc2c(c1)OCO2 | -20% | 3% | 1% | 0% | -8% | 10%
CC(C)(C)NC(=O)NC(=O)COC(=O)COc1ccc2c(c1)CCC2 | 11% | 0%[57.5 µM] | 5% | 0% | 0% | 17%
CS(=O)(=O)N1CCC[C@@]2(CCN(C(=O)Nc3ccccc3)C2)C1 | 10% | 1% | 4% | -5%[9.22 µM] | 4% | 5%
CCC(CC)C(=O)Nc1cccc(-c2nc3ccccc3o2)c1 | 18% | 2% | 6.3µM* | 3% | 0% | 27%
O=C(c1ccncc1)N1CCC2(CCCN(c3ncccn3)C2)CC1 | 5% | 2% | 2% | 7%[9.22 µM] | -2% | 6%
OCc1nc2ccccc2n1CC(O)Cn1ccc2ccccc21 (stereo not given) | 16µM* | -2% | -10% | 1% | -4% | 9%
CC(C)(C)OC(=O)NCCCCCc1nnc(SCC(=O)Nc2cccc(Cl)c2)o1 | 25µM* | 6%[1.84 µM] | ? | 2% | -4% | ?
COc1cc2c(cc1OC)-c1cc(NC3CCCCCC3)nc(=O)n1CC2 | ? | -2%[57.5 µM] | 10µM* | 11% | -4% | 19%
O=C(NC1CCCC1)C(c1cccs1)N(CC1CCCO1)C(=O)Cc1cccs1 (stereo not given) | 4% | -7% | ? | -2% | -2% | 0.32µM*
SMILES | ERK AVP block | HBB splice mod | TSHR agonist | GFP derepression | Ub-GFP proteasome | HEK293 cAMP ctrl
O=c1cc(CSc2nnc(COc3ccc(Cl)cc3)o2)c2ccccc2[nH]1 | 14% | 0%[57.5 µM] | ? | 0% | 12% | 25µM*
COc1c(O)cc2c(c1O)[C@@H]1O[C@@H](CO)[C@@H](O)[C@@H](O)[C@@H]1OC2=O | 3%[25.7 µM] | 2%[20.6 µM] | ? | 5%[20.6 µM] | -4%[20.5 µM] | ?
Cn1c(=O)c2[nH]c([C@@H]3CC(=O)C[C@H](c4nc5c([nH]4)c(=O)n(C)c(=O)n5C)N3)nc2n(C)c1=O | ? | 1%[9.22 µM] | -1%[11.4 µM] | -2%[9.22 µM] | 2%[9.17 µM] | 13%[11.4 µM]
COC(=O)[C@@]1(Cc2ccc(F)cc2)[C@H]2c3cc(C(=O)N(C)C)n(Cc4cccc5ccccc45)c3C[C@H]2CN1C(=O)c1ccccc1 | 5% | -3% | ? | . | . | 16µM*
CC(C)CCSc1nc2c(c(=O)[nH]c(=O)n2C)n1CCc1ccccc1 | ? | 0%[0.369 µM] | ? | 0% | . | 10µM*
Cc1ccnc(N2CCC(C(=O)Nc3ccc(Oc4ccccc4)cc3)CC2)n1 | 2% | . | -2% | -1% | 1% | 8%
O=C(NCc1cccs1)O[C@H]1C[C@H]2CC[C@@H]1C2 | 9%[11.5 µM] | 3%[9.22 µM] | -5%[11.4 µM] | -2%[9.22 µM] | -2%[9.17 µM] | 10%[11.4 µM]
COc1cc(Nc2nc(SCC#N)nc3ccccc23)cc(OC)c1OC | -12% | 6%[57.5 µM] | ? | 0% | -1% | -43%
CCN(CC)c1ccc2c(c1)oc(=O)c1c(Cl)cc(=O)oc12 | ? | 0% | -4% | ? | 3% | -5%
CC#CCOCC/C=C1/c2ccccc2C(OC)C1C (stereo not given) | 1%[11.5 µM] | 1%[9.22 µM] | 1%[11.4 µM] | . | . | 11%[11.4 µM]
CCN(CC)C(=O)c1sc2nc(-c3ccc(OC)cc3)cn2c1C | 22% | -1% | ? | 2% | 4% | 16µM*
Cc1ccc(Cl)cc1N | -3% | 1% | 5% | . | . | 8%
CC1Oc2ccccc2N(CC(=O)c2cccc(Cl)c2)C1=O (stereo not given) | 12% | . | ? | 6% | -5% | ?
CC(=O)N[C@H]1C[C@@H]1c1ccccc1 | . | . | . | 0%[20.6 µM] | . | .
Cc1ccc(-c2nnn(CC(=O)N(CC(=O)NC(C)C)c3cnc4ccccc4c3)n2)o1 | -25% | . | 8% | 0% | -3% | 4%
CCCn1c(SCC(=O)Nc2nc3c(s2)CCCC3)nc2c1c(=O)n(C)c(=O)n2C | -24% | 0%[57.5 µM] | ? | 0% | -1% | 16µM*
Cc1ccc(S(=O)(=O)O[C@H]2C[C@@H](C(C)(C)C)CC[C@@H]2c2ccccc2)cc1 | 10%[11.5 µM] | 1%[9.22 µM] | 0%[11.4 µM] | 9%[9.22 µM] | -5%[9.17 µM] | -3%[11.4 µM]
CCc1nc(N2CCCCC2C)c2oc3ccccc3c2n1 (stereo not given) | 10% | 0%[57.5 µM] | ? | 0% | 1% | 20µM*
O=C(NCC1CC1)[C@@H]1C[C@H]1[C@@H](NP(=O)(c1ccccc1)c1ccccc1)c1ccccc1 | -7% | 0% | ? | . | . | 13µM*
Cc1ccc(SCCNS(=O)(=O)c2ccc(F)cc2)cc1 | 5% | 0%[0.0738 µM] | 1µM* | 0% | 9%[9.17 µM] | 18%[11.4 µM]

Screens as filed in PubChem BioAssay.
